Activity increase over dofetilide control, less the hit threshold data for 31 compounds are collected here from PubChem BioAssay AID1835 (Johns Hopkins Ion Channel Center, 2009).

About 750 (31%) of roughly 2,400 compounds were called active. The list shows a part of the results. Unmarked numbers belong to inactive results.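 How the source made its calls: active means median signal gain over dofetilide-blocked control wells reaching their mean plus 3 SD, so readout 1 at least 0; inactive means the rest.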

In the assay the target is Voltage-gated inwardly rectifying potassium channel KCNH2 (Homo sapiens) (UniProt Q12809). Kind of assay: modulators restoring hERG flux under dofetilide – cell-based, thallium flux, duplicate retest, dofetilide IC70, confirmation (AID 1835). Particulars: hERG cell line, FluxOR thallium flux, dofetilide-blocked; at 10 µM; active compounds read high.
Sequence of Voltage-gated inwardly rectifying potassium channel KCNH2 (Homo sapiens) (Q12809 whole entry, looked up): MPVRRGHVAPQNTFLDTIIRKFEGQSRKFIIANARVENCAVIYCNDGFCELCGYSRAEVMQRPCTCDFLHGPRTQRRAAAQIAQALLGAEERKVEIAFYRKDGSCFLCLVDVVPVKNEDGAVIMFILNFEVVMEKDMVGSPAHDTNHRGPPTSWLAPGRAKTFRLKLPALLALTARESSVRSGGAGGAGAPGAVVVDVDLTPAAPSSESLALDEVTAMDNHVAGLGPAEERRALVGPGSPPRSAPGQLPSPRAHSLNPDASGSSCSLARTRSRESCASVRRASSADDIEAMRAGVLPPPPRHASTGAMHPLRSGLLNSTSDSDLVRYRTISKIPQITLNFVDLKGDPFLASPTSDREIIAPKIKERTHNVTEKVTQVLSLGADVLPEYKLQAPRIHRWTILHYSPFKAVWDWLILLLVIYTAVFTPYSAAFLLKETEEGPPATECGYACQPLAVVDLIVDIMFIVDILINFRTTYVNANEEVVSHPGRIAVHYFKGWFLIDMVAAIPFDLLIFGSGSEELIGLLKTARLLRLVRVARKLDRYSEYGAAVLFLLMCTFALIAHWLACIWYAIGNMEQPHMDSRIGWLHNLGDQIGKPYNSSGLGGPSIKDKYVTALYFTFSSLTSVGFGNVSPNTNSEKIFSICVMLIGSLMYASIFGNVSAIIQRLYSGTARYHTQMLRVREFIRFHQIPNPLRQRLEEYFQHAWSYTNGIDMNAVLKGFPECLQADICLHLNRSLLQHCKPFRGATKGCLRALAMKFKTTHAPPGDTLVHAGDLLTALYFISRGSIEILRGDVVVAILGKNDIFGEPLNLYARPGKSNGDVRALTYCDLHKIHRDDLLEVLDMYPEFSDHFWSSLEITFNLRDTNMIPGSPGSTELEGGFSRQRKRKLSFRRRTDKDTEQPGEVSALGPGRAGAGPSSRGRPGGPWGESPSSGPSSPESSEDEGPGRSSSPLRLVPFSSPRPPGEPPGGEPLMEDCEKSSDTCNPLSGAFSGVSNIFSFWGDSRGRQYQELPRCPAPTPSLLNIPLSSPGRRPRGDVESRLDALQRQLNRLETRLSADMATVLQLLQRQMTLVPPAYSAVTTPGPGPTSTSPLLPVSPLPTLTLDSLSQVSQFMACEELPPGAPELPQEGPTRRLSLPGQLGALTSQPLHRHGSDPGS
On to `COCC(=O)N(Cc1ccco1)c1nnc(C2CCOC2)s1` (stereo unspecified), for which the activity increase over dofetilide control, less the hit threshold was -19%.

On to `COc1ccc(CNC(=O)C2CCCN2)cc1OC` (stereo unspecified), for which the activity increase over dofetilide control, less the hit threshold is -14%. Under `CC(=O)c1sc(-c2ccc(F)cc2)cc1NS(=O)(=O)c1ccc(C)cc1` stands -14%; under `CC(C(=O)N1CCN(c2ccc([N+](=O)[O-])cc2)CC1)N1C(=O)C2CC=CCC2C1=O` (stereo unspecified), -9%; under `Cc1c(Cl)cccc1NC(=S)N=Nc1c(O)n(CN2CCOCC2)c2ccccc12`, 18% (active). Regarding `CC(C)(C)NS(=O)(=O)c1ccc(NC(=O)c2cc(-c3ccccc3)nc3ccccc23)cc1`, the activity increase over dofetilide control, less the hit threshold is -11%.

Regarding `COc1ccc(CC(=O)Nc2ccc(-c3noc(-c4ccccc4OC)n3)cc2)cc1`, the activity increase over dofetilide control, less the hit threshold was -18%.

As for `FC(F)c1nnc2c(Cl)cc(C(F)(F)F)cn12`, the activity increase over dofetilide control, less the hit threshold is -11%. As to `COc1ccc(C(=O)N2CCN(Cc3ccc4c(c3)OCO4)CC2)cc1[N+](=O)[O-]`, the activity increase over dofetilide control, less the hit threshold was -7%. Consider `CCCCCCC1CCC(C(=O)N2CCOCC2)CC1` (stereo unspecified), for which the activity increase over dofetilide control, less the hit threshold was -5%. Turning to `COC(=O)c1cccc(/C=N/NC(N)=S)c1O`, the activity increase over dofetilide control, less the hit threshold was -9%. `S=c1[nH]c2ccc(Cl)cc2s1`: the activity increase over dofetilide control, less the hit threshold was 91% (active).

On to `COC(=O)c1ccc(C(=O)NC(=S)Nc2nc3c(s2)CCCC3)cc1`, for which the activity increase over dofetilide control, less the hit threshold was 13% (active).

Take `O=C1NC(=S)/C(=C\c2ccc(-c3ccccc3Cl)o2)S1`: the activity increase over dofetilide control, less the hit threshold was -23%. Under `CCOC(=O)c1c(-c2ccccc2)csc1NC(=S)NC` stands 7% (active). In the case of `COc1ccc(S(=O)(=O)N2CCN(C(=O)CNC(=O)c3ccc4c(c3)OCO4)CC2)cc1`, the activity increase over dofetilide control, less the hit threshold was -11%.

Turning to `COc1ccc(S(=O)(=O)Nc2ccc(O)c3ccccc23)cc1`, the activity increase over dofetilide control, less the hit threshold is -21%.

Turning to `CCC(C)NC(=O)c1c(-c2cc(Cl)c(OC)c(Cl)c2)noc1C` (stereo unspecified), the activity increase over dofetilide control, less the hit threshold was -16%. Under `Oc1c(Br)cc(Cl)cc1C=Nc1ccccc1Br` stands 9% (active). The result for `Cc1nonc1OCCNc1ccc([N+](=O)[O-])cc1` reads -2%; that for `CC(C)(C)c1cc(CCC(=O)NCc2ccncc2)cc(C(C)(C)C)c1O`, -11%; that for `CC(C)(C)NC(=O)CN(C(=O)CS(=O)CC(=O)Nc1ccc(F)cc1)c1cccc(F)c1` (stereo unspecified), -13%.

In the case of `Cc1cc(C)cc(-n2ncc3c2CCCC3NC(=O)c2csnn2)c1` (stereo unspecified), the activity increase over dofetilide control, less the hit threshold was 58% (active).

In the case of `O=C(COC(=O)C1CCC(=O)N1)Nc1cc(Cl)ccc1Cl` (stereo unspecified), the activity increase over dofetilide control, less the hit threshold was -13%.

Regarding `COc1ccc(NC(=S)NC(=O)c2ccc(Br)o2)cc1`, the activity increase over dofetilide control, less the hit threshold is 13% (active). Consider `Cc1ccc(OC(=O)c2sc3ncn(C)c(=O)c3c2C)cc1`, for which the activity increase over dofetilide control, less the hit threshold was -18%. Turning to `N#Cc1cccc(NC(=O)c2nc(-c3ccccc3)n(-c3ccccc3)n2)c1`, the activity increase over dofetilide control, less the hit threshold was -18%. In the case of `O=C1CC(O)(C(F)(F)F)Oc2c1ccc1ccccc21` (stereo unspecified), the activity increase over dofetilide control, less the hit threshold was 13% (active). As to `CCCN1CCN(CCCNC(=O)Cn2nc(C)n3c(cc4cc(OC)ccc43)c2=O)CC1`, the activity increase over dofetilide control, less the hit threshold was -13%. The result for `CCC(C)(C)NC(=O)c1ccc(Sc2nncn2C)c([N+](=O)[O-])c1` reads -4%; that for `O=c1c2ccc(Cl)cc2[nH]c(=S)n1CCC1=CCCCC1`, 42% (active).
